Laboratory results reported in PubChem BioAssay AID1259374 (The Scripps Research Institute Molecular Screening Center, 2018).
“And” between values parts separate entries of the source, which are not always exact repeats. Equal entries are not always repeated. Among all 650,000 compounds or so, about 5,900 (0.91%) were called active. No stated cut-off is given here; in the data, active means inhibition above about 50%; inactive means the rest. Many of the other results were omitted from the sample, so actives are more common in it than they were. Where a structure was tested more than once in an assay, its records may differ in their call.

The compounds below were run against Microphthalmia-associated transcription factor (Homo sapiens) (UniProt O75030) (assay: MITF inhibitors, primary screen, biochemical, AlphaScreen, human (AID 1259374;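 further: 0% = vehicle wells with protein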)). Settings: AlphaScreen MITF homodimerization, bead proximity signal; at 2.6 µM; stronger effect = higher value.
Sequence of Microphthalmia-associated transcription factor (Homo sapiens) (O75030 whole entry, looked up): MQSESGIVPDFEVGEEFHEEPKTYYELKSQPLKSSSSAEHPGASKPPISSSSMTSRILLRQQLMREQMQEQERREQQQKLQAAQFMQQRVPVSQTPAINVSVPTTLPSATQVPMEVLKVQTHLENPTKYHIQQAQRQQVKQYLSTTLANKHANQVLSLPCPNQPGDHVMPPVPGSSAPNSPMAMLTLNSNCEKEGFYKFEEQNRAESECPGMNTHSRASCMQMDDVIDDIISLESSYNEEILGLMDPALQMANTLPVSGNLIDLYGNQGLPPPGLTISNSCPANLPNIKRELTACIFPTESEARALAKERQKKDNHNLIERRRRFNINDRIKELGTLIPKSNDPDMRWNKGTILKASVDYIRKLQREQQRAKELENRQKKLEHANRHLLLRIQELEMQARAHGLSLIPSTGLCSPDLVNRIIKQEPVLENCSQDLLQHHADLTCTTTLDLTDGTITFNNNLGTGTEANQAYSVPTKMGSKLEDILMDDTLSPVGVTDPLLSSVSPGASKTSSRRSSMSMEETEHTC
With `O=C(Cc1csc(Nc2ccc(Cl)cn2)n1)NCc1ccccc1Cl` the inhibition was 13.2% (inactive).
For `CCC(C)NCCOCCOc1ccc(Br)cc1C` (stereo unspecified), the inhibition was 28.4% (inactive).
With `CCCCOc1ccccc1OCCCN1CCN(C)CC1` the inhibition was -4.11% (inactive).
In the case of `COc1ccc(C2C(C(C)=O)=C(C)N=c3s/c(=C\c4cc(C)n(-c5ccc(Cl)cc5)c4C)c(=O)n32)c(OC)c1` (stereo unspecified), the inhibition is reported as 0.25% (inactive).
`CCCCSc1nnc(CNC(=O)Cc2ccccc2)n1-c1ccc(Cl)c(Cl)c1` was tested, and the inhibition was 15.1% (inactive).
`COc1cc(C(=O)/C(=C/c2ccccc2F)c2nc3ccccc3o2)cc(OC)c1OC` was tested, and the inhibition was 5.52% (inactive).
With `Cc1ccc(NC(=O)Nc2nnc(CC(=O)Nc3ccccc3C)s2)cc1C` the inhibition was 17.1% (inactive).
With `Cc1nnc2n1NC(c1ccc(F)cc1)C(C(=O)Nc1ccccc1C(F)(F)F)S2` (stereo unspecified) the inhibition was -7.82% (inactive).
In the case of `CC1=CCC(C(=O)O)(C(=O)N/N=C/C2=C(O)CC(C)(C)CC2=O)CC1c1ccccc1` (stereo unspecified), the inhibition is reported as 45.2% (inactive).
In the case of `COc1ccc(/C(O)=C/c2nc3cc(C)ccc3oc2=O)cc1OC`, the inhibition is reported as 3.89% (inactive).
In the case of `COc1cc(OC)c(OC)cc1CN1CCN(Cc2ccc3c(c2)OCO3)CC1`, the inhibition is reported as 49.8% (inactive).
`COC(=O)Oc1c([N+](=O)[O-])cc2oc(=O)sc2c1[N+](=O)[O-]` was tested, and the inhibition was 59.1% (active).
In the case of `C=CCOc1ccc(/C=C2\SC(=S)NC2=O)cc1`, the inhibition is reported as 12.6% (inactive).
With `O=C(Cc1ccccc1)NC(c1ccc(Cl)cc1)c1ccc2cccnc2c1O` (stereo unspecified) the inhibition was -1.99% (inactive).
`COc1ccc(-n2nc(C(=O)N3CCC(C(N)=O)CC3)c3ccccc3c2=O)c(OC)c1` was tested, and the inhibition was 11.6% (inactive).
For `CC1(C)CC(=O)C2=C(C1)N(c1cccc(Cl)c1Cl)C1=C(C(=O)CC(C)(C)C1)C2c1ccc(F)c(Br)c1`, the inhibition was -2.02% (inactive).
With `Cc1ccc(NC(=O)C2C3NC(=S)N(c4ccc(F)cc4)C2(C)Oc2ccc(Br)cc23)c(C)c1` (stereo unspecified) the inhibition was 8.95% (inactive).
`Cc1ccc(C)c(NC(=O)CN(Cc2ccccc2)S(=O)(=O)c2ccc(Br)cc2)c1` was tested, and the inhibition was -9.84% (inactive).
In the case of `COC(=O)CSCC(=O)Nc1cc(C(F)(F)F)ccc1Cl`, the inhibition is reported as 3.79% (inactive).
For `O=C(Nc1cc(Cl)ccc1Cl)c1cc(C2CC2)on1`, the inhibition was -4.67% (inactive).
`CCN(CC)CCNC(=O)c1sc2ncn(Cc3ccccc3F)c(=O)c2c1C` was tested, and the inhibition was -7.31% (inactive).
In the case of `O=C(Cn1cncn1)NCCCOc1cccc(CN2CCCCCCC2)c1`, the inhibition is reported as -3.47% (inactive).
`Cc1ccc(C)n1C(Cc1ccccc1)C(=O)O` (stereo unspecified) was tested, and the inhibition was 66.9% (active).
`NS(=O)(=O)c1ccc(NSc2ccccc2[N+](=O)[O-])cc1` was tested, and the inhibition was 13.8% (inactive).
With `O=C(O)CCC(=O)Nc1ccc([N+](=O)[O-])cc1` the inhibition was -7.16% (inactive).
With `O=C(Nc1cccc(O)c1)c1ccc2c(c1)C(=O)N(Cc1cccnc1)C2=O` the inhibition was -1.4% (inactive).
For `CCC(C)(C)C(=O)N1CCN(Cc2ccc3c(c2)OCO3)CC1`, the inhibition was 9.89% (inactive).
For `Cc1ccc(NC(=O)c2ccc(NC(N)=O)cc2)cc1`, the inhibition was -11% (inactive).
In the case of `CCCS(=O)(=O)N1CCN(c2ccc(C)nn2)CC1`, the inhibition is reported as 1.44% (inactive).
In the case of `c1nc(SCc2ccc3c(c2)OCO3)c2[nH]cnc2n1`, the inhibition is reported as 5.04% (inactive).
With `Cc1[nH]c2ccccc2c1CN1CCN(Cc2ccc3c(c2)OCO3)CC1` the inhibition was 38.3% (inactive).
In the case of `O=C(CN(Cc1cccs1)C(=O)c1nsc(Cl)c1Cl)NC1CCCC1`, the inhibition is reported as 11.8% (inactive).
For `S=c1[nH]nc(COc2cccc(Br)c2)n1-c1ccccc1`, the inhibition was 4.84% (inactive).
With `COC(=O)c1ccccc1S(=O)(=O)C1CCN(Cc2cccnc2)CC1` the inhibition was 13.1% (inactive).
For `Cc1cccc(C(=O)Nc2ccc3oc(-c4ccc(Cl)c(Cl)c4)nc3c2)c1`, the inhibition was 6.63% (inactive).
In the case of `CCOC(=O)C1C(=O)C=C(c2ccc(F)cc2)CC1c1cccs1` (stereo unspecified), the inhibition is reported as -5.44% (inactive).
With `Cc1ccc(C)c(OCCN2CCOCC2)c1C` the inhibition was 54.9% (active).
`Cc1cc(OCCN2CCN(C)CC2)ccc1C(C)C` was tested, and the inhibition was 59.4% (active).
`COc1ccc(C(=O)Nc2nc(C)c(C)s2)c(OC)c1` was tested, and the inhibition was 20.7% (inactive).
With `O=S(=O)(c1ccc(Cl)cc1)N1CCc2ccccc2C1` the inhibition was 10.1% (inactive).
`Cc1ccc(/C=C(\C#N)C(N)=O)c(C)c1` was tested, and the inhibition was 6.24% (inactive).
For `CCNC(=S)NNC(=O)c1cccc(S(=O)(=O)Nc2ccc(C)cc2C)c1`, the inhibition was 6.71% (inactive).
For `COc1ccc(C(=O)N/N=C/c2ccc(O)c3ncccc23)cc1`, the inhibition was 100% (active).
`COc1ccc(CN2CCCCC2)c(OC)c1` was tested, and the inhibition was -6.28% (inactive).
With `COc1cc(CN2CCN(C3CCCC3)C(CCO)C2)cc(OC)c1OC` (stereo unspecified) the inhibition was -4.18% (inactive).
In the case of `COc1ccc(C(=O)CCNC(Cc2cnc[nH]2)C(=O)O)cc1` (stereo unspecified), the inhibition is reported as 34.2% (inactive).
In the case of `Cc1ccc(NC(=O)CNCCCSc2ccccc2)cc1C`, the inhibition is reported as 75.4% (active).
`O=C(NCc1ccccc1)c1ccc2c(c1)nc(SCc1ccc([N+](=O)[O-])cc1)n1c3ccccc3nc21` was tested, and the inhibition was 13.9% (inactive).
With `CC1(C(=O)O)NC(c2cc(Cl)cc(Cl)c2O)C2C(=O)N(c3ccccc3)C(=O)C21` (stereo unspecified) the inhibition was -2.7% (inactive).
`O=C(O)C1CSC(c2cccc(I)c2)N1` (stereo unspecified) was tested, and the inhibition was 10% (inactive).
`Cc1c(Cl)cccc1NC(=S)NCC(c1cccnc1)N1CCOCC1` (stereo unspecified) was tested, and the inhibition was 7.47% (inactive).
For `CCOc1ccc(CN2CCN(Cc3ccc(OCC)cc3)C(CCO)C2)cc1` (stereo unspecified), the inhibition was 8.91% (inactive).
For `OCCC1CN(Cc2ccc(F)c(F)c2)CCN1C1CCCC1` (stereo unspecified), the inhibition was -7.36% (inactive).
For `O=C(c1ccc2c(c1)C(=O)N(Cc1cccnc1)C2=O)c1ccc2c(c1)C(=O)N(Cc1cccnc1)C2=O`, the inhibition was 104% (active).
`COc1ccc2c(c1)CC(c1nc3ccc(-c4cccnc4)cc3o1)CO2` (stereo unspecified) was tested, and the inhibition was -9.3% (inactive).
`CNC(=O)NC(=O)CSc1ncnc2sc(-c3ccccc3)cc12` was tested, and the inhibition was 9.51% (inactive).
`Cc1ccc(C)c(NC(=S)N(Cc2ccccc2C)CC2CCC(C(=O)O)CC2)c1` (stereo unspecified) was tested, and the inhibition was 13.3% (inactive).
For `COc1ccc(CCCOC(Cn2ccnc2)c2ccc(OC)cc2)cc1` (stereo unspecified), the inhibition was -16.1% (inactive) and 0.54% (inactive).
In the case of `O=C(NCc1nnc2n1CCN(C1CCSCC1)CC2)c1c(F)cccc1F`, the inhibition is reported as 17.7% (inactive).
In the case of `COc1cc(Nc2ncnc3c2nc(N2CCOCC2)n3C(C)C)cc(OC)c1OC`, the inhibition is reported as 54.5% (active).
With `Cc1cc(S(=O)(=O)Nc2ccc3c(c2)OCCO3)ccc1-n1cnnn1` the inhibition was 53% (active).
`COc1cccc(/C=N/NC(=O)COc2cccc(Cl)c2)c1` was tested, and the inhibition was 1.05% (inactive).
For `COCCn1c(=S)[nH]c2cc(C(=O)NCCC3=CCCCC3)ccc2c1=O`, the inhibition was 0.32% (inactive).
In the case of `CCOc1cc(/C=N/NC(=O)CC(=O)NCC(C)C)ccc1O`, the inhibition is reported as 14.6% (inactive).
`CCCCCOc1ccc(OC(=O)c2ccc(-c3ccc(CCC)cn3)cc2)cc1` was tested, and the inhibition was 57.3% (active).
In the case of `Fc1cccc(CN2CCN(C3CCC(c4ccccc4)CC3)CC2)c1` (stereo unspecified), the inhibition is reported as 54.9% (active).
For `CN(C)CCCN(CCCN(C)C)Cc1ccc([N+](=O)[O-])cc1`, the inhibition was 37.3% (inactive).
In the case of `Cn1c(N)c(C(=O)CSc2ncnc3nc[nH]c23)c(=O)n(C)c1=O`, the inhibition is reported as 10.9% (inactive).
In the case of `O=C(COC(=O)c1ccco1)Nc1ccc(Cl)c(Cl)c1`, the inhibition is reported as -6.47% (inactive).
For `O=C(NCCOc1ccccc1)c1cc(-c2ccccc2)nc2c(Cl)cccc12`, the inhibition was -8.8% (inactive).
With `CNCC(O)c1ccc(O)c(O)c1` (stereo unspecified) the inhibition was 83.8% (active) and -4.84% (inactive) and -7.17% (inactive).
In the case of `c1cc2c(cc1CNc1nc(Nc3ccc(N4CCOCC4)cc3)c3ncn(C4CCCCC4)c3n1)OCO2`, the inhibition is reported as 53.1% (active).
In the case of `COC(=O)c1sc2ccccc2c1NC(=O)c1ccc2c(c1)OCCO2`, the inhibition is reported as 4.39% (inactive).
With `COC(=O)C(C)CN1CCN(Cc2ccc3c(c2)OCO3)CC1` (stereo unspecified) the inhibition was 78.9% (active).
In the case of `O=C(Nc1ccc(-c2cn3ccccc3n2)cc1)c1ccc(Br)o1`, the inhibition is reported as 11.4% (inactive).
For `C[C@@H]1CN(Cc2nnnn2CC(=O)N2CCc3ccccc3C2)C[C@H](C)O1`, the inhibition was 12.1% (inactive).
`CCCC(C(=O)O)N1C(=O)/C(=C/C=C/c2ccco2)SC1=S` (stereo unspecified) was tested, and the inhibition was 63.6% (active).
With `COc1cccc(-c2nc3cnccn3c2NC(C)(C)C)c1OC` the inhibition was -9.88% (inactive).
With `C/C(=N\NC(=O)CCCc1cc2ccccc2[nH]1)c1ccncc1` the inhibition was 12.8% (inactive).
`CSc1ncc(/C=C2/C(=O)NC(=O)N(c3ccccc3)C2=O)cn1` was tested, and the inhibition was 0.31% (inactive).
`O=c1c2ccccc2nc(-c2ccc(Cl)cc2)n1CCCCOc1ccccc1F` was tested, and the inhibition was -6.63% (inactive).
For `COc1cccc(C2Nc3ccc(C(=O)O)cc3C3C=CCC32)c1OC` (stereo unspecified), the inhibition was 13.7% (inactive).
With `COc1cc([N+](=O)[O-])ccc1NC(=O)/C=C/c1ccc(F)cc1` the inhibition was 0.43% (inactive).
For `NC(=O)CCn1cc(/C=C2\Cc3ccccc3C2=O)c2ccccc21`, the inhibition was -5.7% (inactive).
`O=CN1CCN(S(=O)(=O)c2ccccc2[N+](=O)[O-])CC1` was tested, and the inhibition was -7.16% (inactive).
With `C/C(=N/NC(=O)Cc1cccs1)c1ccc(Br)cc1` the inhibition was 7.44% (inactive).
For `CCCN1CCc2nc(NC(=O)COc3ccc(Cl)cc3Cl)sc2C1`, the inhibition was 4.61% (inactive).
For `CNC(=O)c1c(NC(=O)C2CCCCC2)sc2c1CCC(C)C2` (stereo unspecified), the inhibition was -7.36% (inactive).
In the case of `CCCCCNC(=O)COc1ccccc1C#N`, the inhibition is reported as -3.44% (inactive).
In the case of `COc1ccc(CN2CCN(C(=O)c3cccc(Cl)c3)CC2)cc1OC`, the inhibition is reported as 27.7% (inactive).
In the case of `CC(C)N1CCN(C(=O)CC2(c3ccccc3)CC(=O)N(CCc3ccccn3)C2=O)CC1` (stereo unspecified), the inhibition is reported as 18.7% (inactive).
`Cc1ccccc1N1C(=O)NC(=O)/C(=C\c2ccoc2)C1=O` was tested, and the inhibition was 52.5% (active).
With `Cc1ccc(/C=C2\SC(=S)N(c3cccc(O)c3)C2=O)o1` the inhibition was 13.4% (inactive).
For `Cc1cc(NC(=O)CSc2ccc(-c3ccccn3)nn2)no1`, the inhibition was 78.7% (active).
With `OC1CCCN(Cc2ccc3c(c2)OCO3)C1` (stereo unspecified) the inhibition was 6.89% (inactive).
With `COc1cccc(C(=O)N2CCN(Cc3cc(OC)c(OC)cc3OC)CC2)c1` the inhibition was 63.4% (active).
